A number with no mark means an inactive call. Inconclusive results are not listed. A call without a number means that no potency is given here. Active and inactive are the calls of the source. The call rests on the fitted dose curve; in most records, active means well fitted curve in the direction sought with a large enough effect in the repeat runs; inconclusive means weak or mixed curves; inactive means no such curve, though single readings can be large; an effect the other way counts as inactive or inconclusive.
Key:
[1] = Caspase-3/7 induction in CHO-K1 cells by small molecules, qHTS assay (AID 1346980); further: nearly all actives have a fitted effect of over 15% in size
Summary of the method: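 Wild-type cells were seeded at 1,500 per well and settled 5 hr at 37 C, 5% CO2, then exposed to DMSO-dissolved compounds for 17 hr. Caspase-Glo 3/7 reagent was added, and luminescence was read after 30min at room temperature.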

[2] = biological target: Nuclear receptor subfamily 1 group I member 2 (Homo sapiens) (UniProt O75469); test: Human pregnane X receptor (PXR) small molecule agonists, qHTS assay (AID 1346982); further: nearly all actives have a fitted effect of over 35% in size; further: potency means the concentration at half of the fitted maximal effect
Sequence of Nuclear receptor subfamily 1 group I member 2 (Homo sapiens) (O75469 whole entry, looked up): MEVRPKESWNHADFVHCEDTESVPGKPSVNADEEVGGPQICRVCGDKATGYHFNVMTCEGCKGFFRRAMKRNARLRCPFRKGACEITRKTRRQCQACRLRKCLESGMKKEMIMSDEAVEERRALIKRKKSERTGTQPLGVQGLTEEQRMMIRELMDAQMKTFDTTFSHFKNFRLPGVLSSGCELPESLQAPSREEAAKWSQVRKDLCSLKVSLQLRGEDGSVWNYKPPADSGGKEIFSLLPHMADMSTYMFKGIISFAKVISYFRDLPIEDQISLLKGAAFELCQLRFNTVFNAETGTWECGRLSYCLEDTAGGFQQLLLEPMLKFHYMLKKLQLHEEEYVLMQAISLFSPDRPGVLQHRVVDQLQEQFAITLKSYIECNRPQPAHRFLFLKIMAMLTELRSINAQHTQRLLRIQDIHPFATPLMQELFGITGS
Summary of the method: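 Compound-induced hPXR transactivation of a CYP3A4 luciferase reporter was scored in HepG2 PXR-Luc cells over 24 hr at 37 C, 5% CO2, by luminescence.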

[3] = biological target: Nuclear receptor subfamily 1 group I member 2 (Rattus norvegicus) (UniProt Q9R1A7); test: Rat pregnane X receptor (rPXR) activation by small molecules, qHTS assay (AID 1346983); settings: rPXR luciferase reporter cells, One-Glo luminescence, 24 h; max activation: active compounds read high; further: nearly all actives have a fitted effect of over 20% in size; further: potency means the concentration at half of the fitted maximal effect
Sequence of Nuclear receptor subfamily 1 group I member 2 (Rattus norvegicus) (Q9R1A7 whole entry, looked up): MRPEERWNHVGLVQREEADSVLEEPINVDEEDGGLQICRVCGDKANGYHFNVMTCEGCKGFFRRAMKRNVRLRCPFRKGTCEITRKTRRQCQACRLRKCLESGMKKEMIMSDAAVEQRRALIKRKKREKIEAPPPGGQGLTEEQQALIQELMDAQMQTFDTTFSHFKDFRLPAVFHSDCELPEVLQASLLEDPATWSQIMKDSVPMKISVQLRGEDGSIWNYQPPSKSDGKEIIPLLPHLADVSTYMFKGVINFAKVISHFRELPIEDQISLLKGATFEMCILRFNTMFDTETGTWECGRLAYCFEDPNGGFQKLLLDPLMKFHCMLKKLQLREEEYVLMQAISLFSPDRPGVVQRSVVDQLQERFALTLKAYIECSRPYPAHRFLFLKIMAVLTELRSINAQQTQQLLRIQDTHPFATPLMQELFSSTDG
Summary of the method: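 Cell-based rPXR luciferase reporter assay, 2,000 cells per well, rested 5hr at 37 C before compound addition in DMSO, then 24 hr at 37 C. One-Glo reagent was added and luminescence read after 30 min at room temperature.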

[4] = biological target: Nuclear receptor subfamily 1 group I member 2 (Homo sapiens) (UniProt O75469); test: CYP3A4 induction through human pregnane X receptor (PXR) by small molecules, qHTS assay (AID 1346984); further: nearly all actives have a fitted effect of over 40% in size; further: potency means the concentration at half of the fitted maximal effect
Summary of the method: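 Readings come from a luciferase reporter: DPX-2 cells, which are HepG2 cotransfected with PXR and a CYP3A4-promoter construct, were exposed to test compounds for 24 h at 37C before One-Glo detection.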

[5] = biological target: Nuclear receptor subfamily 1 group I member 2 (Homo sapiens) (UniProt O75469); test: Human pregnane X receptor (PXR) activation by small molecules, qHTS assay (AID 1346985); further: nearly all actives have a fitted effect of over 40% in size; further: potency means the concentration at half of the fitted maximal effect
Summary of the method: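 DPX-2 cells (HepG2 co-transfected with a PXR response element and a CYP3A4-promoter luciferase construct) were seeded at 2,000 per well, rested 5 hr at 37C, then exposed to DMSO-dissolved compounds for 24 hr. Activation was read as luciferase luminescence.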

[6] = biological target: Cytochrome P450 2D6 (Homo sapiens) (UniProt P10635); test: Cytochrome P450 Family 2 Subfamily D Member 6 (CYP2D6) small molecule antagonists: luciferase reporter qHTS assay (AID 1671196); further: nearly all actives have a fitted effect of over 50% in size; further: potency means the concentration at half of the fitted maximal effect
Sequence of Cytochrome P450 2D6 (Homo sapiens) (P10635 whole entry, looked up): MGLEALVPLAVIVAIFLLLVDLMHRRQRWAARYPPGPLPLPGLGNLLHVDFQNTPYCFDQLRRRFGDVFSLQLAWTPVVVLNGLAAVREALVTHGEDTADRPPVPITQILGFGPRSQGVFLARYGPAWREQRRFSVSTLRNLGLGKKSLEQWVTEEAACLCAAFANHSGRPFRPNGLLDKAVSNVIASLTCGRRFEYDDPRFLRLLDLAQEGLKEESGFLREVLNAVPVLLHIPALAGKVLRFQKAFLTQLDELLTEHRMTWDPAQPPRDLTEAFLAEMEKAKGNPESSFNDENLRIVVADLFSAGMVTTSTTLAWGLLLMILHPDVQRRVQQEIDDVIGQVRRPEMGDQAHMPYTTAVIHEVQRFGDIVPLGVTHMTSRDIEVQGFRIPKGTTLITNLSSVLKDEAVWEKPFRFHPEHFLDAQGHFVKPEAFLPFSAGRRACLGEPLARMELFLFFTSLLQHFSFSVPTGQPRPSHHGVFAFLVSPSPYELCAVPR
Summary of the method: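 Each well received CYP2D6 with its proluciferin substrate and chemical, sat 10 min, then got NADPH regeneration solution for 1 h at room temperature. Luminescence in RLU served as the activity measure.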

[7] = biological target: Cytochrome P450 2C19 (Homo sapiens) (UniProt P33261); test: Cytochrome P450 Family 2 Subfamily C Member 19 (CYP2C19) small molecule antagonists: luciferase reporter qHTS assay (AID 1671197); further: nearly all actives have a fitted effect of over 65% in size; further: potency means the concentration at half of the fitted maximal effect
Sequence of Cytochrome P450 2C19 (Homo sapiens) (P33261 whole entry, looked up): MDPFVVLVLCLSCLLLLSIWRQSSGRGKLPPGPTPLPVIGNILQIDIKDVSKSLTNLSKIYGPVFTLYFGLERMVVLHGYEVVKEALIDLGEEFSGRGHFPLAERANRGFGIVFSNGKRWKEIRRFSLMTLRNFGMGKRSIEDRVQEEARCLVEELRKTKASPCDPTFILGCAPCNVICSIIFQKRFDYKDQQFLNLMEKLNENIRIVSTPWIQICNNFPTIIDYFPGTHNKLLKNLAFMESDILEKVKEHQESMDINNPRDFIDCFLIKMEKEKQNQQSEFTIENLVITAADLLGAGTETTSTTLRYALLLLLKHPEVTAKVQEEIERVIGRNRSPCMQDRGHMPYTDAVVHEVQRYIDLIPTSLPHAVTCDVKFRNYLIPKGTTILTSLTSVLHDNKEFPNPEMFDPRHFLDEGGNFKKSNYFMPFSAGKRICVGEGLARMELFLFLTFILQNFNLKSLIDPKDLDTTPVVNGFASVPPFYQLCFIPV
Summary of the method: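 Relative luminescence units recorded 20 min after the detection reagent stopped a 1 h, 37C CYP2C19 reaction on proluciferin substrate, which was started by NADPH regeneration following 10 min room-temperature compound preincubation; ketoconazole positive control.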

[8] = biological target: Cytochrome P450 1A2 (Homo sapiens) (UniProt P05177); test: Cytochrome P450 Family 1 Subfamily A Member 2 (CYP1A2) small molecule antagonists: luciferase reporter qHTS assay (AID 1671199); further: nearly all actives have a fitted effect of over 50% in size; further: potency means the concentration at half of the fitted maximal effect
Sequence of Cytochrome P450 1A2 (Homo sapiens) (P05177 whole entry, looked up): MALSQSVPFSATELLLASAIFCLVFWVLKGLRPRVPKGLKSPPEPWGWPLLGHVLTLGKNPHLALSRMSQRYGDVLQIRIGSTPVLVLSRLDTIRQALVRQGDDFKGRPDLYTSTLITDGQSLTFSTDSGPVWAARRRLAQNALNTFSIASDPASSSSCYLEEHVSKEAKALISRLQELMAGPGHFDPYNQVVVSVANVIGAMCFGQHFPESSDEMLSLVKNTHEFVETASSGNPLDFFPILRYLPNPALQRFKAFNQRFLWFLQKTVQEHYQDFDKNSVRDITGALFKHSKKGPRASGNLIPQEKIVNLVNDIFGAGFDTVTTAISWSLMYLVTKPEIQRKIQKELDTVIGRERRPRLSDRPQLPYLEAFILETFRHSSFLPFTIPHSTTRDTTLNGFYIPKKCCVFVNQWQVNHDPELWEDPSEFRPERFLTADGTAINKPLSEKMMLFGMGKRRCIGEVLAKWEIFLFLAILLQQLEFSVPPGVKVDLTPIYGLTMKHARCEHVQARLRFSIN
Summary of the method: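 Enzymatic CYP1A2 assay, human, luminescent: 10 min compound–enzyme–substrate preincubation, 1 h NADPH-dependent turnover, 20 min detection step, room temperature throughout. Reduced light indicates lower CYP1A2 activity.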

[9] = biological target: Voltage-gated inwardly rectifying potassium channel KCNH2 (Homo sapiens) (UniProt Q12809); test: Human Ether-a-go-go-Related Gene (hERG) channel small molecule antagonists: fluorescence cell-based qHTS assay (AID 1671200); further: nearly all actives have a fitted effect of over 50% in size; further: potency means the concentration at half of the fitted maximal effect
Sequence of Voltage-gated inwardly rectifying potassium channel KCNH2 (Homo sapiens) (Q12809 whole entry, looked up): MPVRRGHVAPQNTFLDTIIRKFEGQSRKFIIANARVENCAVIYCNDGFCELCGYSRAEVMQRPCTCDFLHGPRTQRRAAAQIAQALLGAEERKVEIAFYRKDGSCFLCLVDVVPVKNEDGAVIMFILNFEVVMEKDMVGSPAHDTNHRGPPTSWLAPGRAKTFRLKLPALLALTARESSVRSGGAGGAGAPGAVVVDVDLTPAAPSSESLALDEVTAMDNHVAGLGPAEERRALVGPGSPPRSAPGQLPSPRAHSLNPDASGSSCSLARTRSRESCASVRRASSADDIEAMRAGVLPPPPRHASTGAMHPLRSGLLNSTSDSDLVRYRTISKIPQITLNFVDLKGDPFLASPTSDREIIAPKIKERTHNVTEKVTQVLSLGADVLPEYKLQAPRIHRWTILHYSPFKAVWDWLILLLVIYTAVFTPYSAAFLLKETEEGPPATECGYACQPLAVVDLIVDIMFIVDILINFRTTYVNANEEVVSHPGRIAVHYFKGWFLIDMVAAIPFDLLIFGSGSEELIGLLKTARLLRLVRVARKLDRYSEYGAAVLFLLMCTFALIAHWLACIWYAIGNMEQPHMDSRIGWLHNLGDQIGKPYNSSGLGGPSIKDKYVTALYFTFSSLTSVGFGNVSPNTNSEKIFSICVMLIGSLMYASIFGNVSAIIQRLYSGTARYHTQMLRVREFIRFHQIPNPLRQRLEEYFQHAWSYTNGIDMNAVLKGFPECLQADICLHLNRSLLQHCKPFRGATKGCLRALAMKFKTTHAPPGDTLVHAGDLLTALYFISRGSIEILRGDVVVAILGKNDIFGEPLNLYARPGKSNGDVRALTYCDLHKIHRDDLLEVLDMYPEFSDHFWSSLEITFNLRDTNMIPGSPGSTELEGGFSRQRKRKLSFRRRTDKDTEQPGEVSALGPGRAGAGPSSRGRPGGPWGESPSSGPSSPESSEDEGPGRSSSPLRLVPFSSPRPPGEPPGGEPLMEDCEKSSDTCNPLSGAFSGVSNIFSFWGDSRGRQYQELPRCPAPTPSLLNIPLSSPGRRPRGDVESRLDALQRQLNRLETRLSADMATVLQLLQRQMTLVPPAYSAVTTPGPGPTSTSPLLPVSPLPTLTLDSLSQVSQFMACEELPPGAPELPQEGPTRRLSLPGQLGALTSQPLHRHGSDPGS
Summary of the method: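 hERG-U2OS cells plated overnight at 37 C, loaded with FluxOR II dye 1 h at RT in dark; after 10 min, thallium stimulus added. Fluorescence (480/540 nm) read kinetically for 2 min at 1 s intervals.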

[10] = biological target: Cytochrome P450 3A4 (Homo sapiens) (UniProt P08684); test: Cytochrome P450 Family 3 Subfamily A Member 4 (CYP3A4) small molecule antagonists: luciferase reporter qHTS assay (AID 1671201); further: nearly all actives have a fitted effect of over 50% in size; further: potency means the concentration at half of the fitted maximal effect
Sequence of Cytochrome P450 3A4 (Homo sapiens) (P08684 whole entry, looked up): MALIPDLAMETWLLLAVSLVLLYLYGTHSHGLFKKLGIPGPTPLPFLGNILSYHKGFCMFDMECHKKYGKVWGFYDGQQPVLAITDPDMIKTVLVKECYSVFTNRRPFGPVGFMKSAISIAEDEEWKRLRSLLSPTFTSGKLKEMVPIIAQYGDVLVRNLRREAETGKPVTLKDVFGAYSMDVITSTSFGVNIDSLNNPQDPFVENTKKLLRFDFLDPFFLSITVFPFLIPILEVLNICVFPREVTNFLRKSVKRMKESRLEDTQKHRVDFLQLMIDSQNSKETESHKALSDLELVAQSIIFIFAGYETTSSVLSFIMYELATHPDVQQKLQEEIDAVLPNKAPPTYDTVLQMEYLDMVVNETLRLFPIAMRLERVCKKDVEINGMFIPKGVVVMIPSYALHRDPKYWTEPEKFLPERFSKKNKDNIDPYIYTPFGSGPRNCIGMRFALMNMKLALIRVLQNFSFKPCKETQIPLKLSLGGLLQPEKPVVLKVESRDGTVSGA
Summary of the method: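 P450-Glo CYP3A4 luminescent assay: compounds preincubated 10 min at room temperature with enzyme and proluciferin substrate, NADPH regeneration added, 1 h room-temperature reaction, stopped with luciferin detection reagent; luminescence read after 20 min. Ketoconazole positive control.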

[11] = Caspase-3/7 induction in HepG2 cells by small molecules, qHTS cell viability counter screen (AID 1346981); further: nearly all actives have a fitted effect of over 30% in size; further: potency means the concentration at half of the fitted maximal effect
Summary of the method: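 Viability determined by CellTiter-Fluor fluorescence in HepG2 wells also used for the luminescent Caspase-Glo 3/7 read. Compounds were present for 16 hr at 37 C, 5% CO2 before reagent addition.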

[12] = biological target: Cytochrome P450 2C9 (Homo sapiens) (UniProt P11712); test: Cytochrome P450 Family 2 Subfamily C Member 9 (CYP2C9) small molecule antagonists: luciferase reporter qHTS assay (AID 1671198); further: nearly all actives have a fitted effect of over 50% in size; further: potency means the concentration at half of the fitted maximal effect
Sequence of Cytochrome P450 2C9 (Homo sapiens) (P11712 whole entry, looked up): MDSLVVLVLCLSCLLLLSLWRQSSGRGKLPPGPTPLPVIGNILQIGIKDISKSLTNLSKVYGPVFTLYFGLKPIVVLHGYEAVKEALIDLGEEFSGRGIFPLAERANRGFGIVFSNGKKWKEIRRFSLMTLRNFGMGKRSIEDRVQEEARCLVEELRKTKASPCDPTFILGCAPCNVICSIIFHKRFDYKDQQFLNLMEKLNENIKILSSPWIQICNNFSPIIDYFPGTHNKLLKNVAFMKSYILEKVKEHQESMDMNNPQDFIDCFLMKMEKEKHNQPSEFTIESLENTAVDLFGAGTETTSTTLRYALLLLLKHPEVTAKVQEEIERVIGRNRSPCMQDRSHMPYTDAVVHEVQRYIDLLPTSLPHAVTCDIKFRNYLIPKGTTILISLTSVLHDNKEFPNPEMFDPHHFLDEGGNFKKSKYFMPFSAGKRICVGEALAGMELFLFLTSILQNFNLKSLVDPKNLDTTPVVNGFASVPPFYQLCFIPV
Summary of the method: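 CYP2C9 activity was measured with a P450-Glo proluciferin substrate. Enzyme–substrate mix was held with compound for 10 min at room temperature, then NADPH regeneration solution was added for 1 h at 37C. Luciferin product was read as luminescence.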

| Compound | Potency [1] | Potency [2] | max activation [3] [%] | Potency [4] | Potency [5] | Potency [6] | Potency [7] | Potency [8] | Potency [9] | Potency [10] | Potency [11] | Potency [12] | Potency [3] |
| --- | --- | --- | --- | --- | --- | --- | --- | --- | --- | --- | --- | --- | --- |
| Cc1ccccc1N=Nc1ccc(N=Nc2c(O)ccc3ccccc23)c(C)c1 | inactive | inactive | 6.7 | 7.94 µM (active) | inactive | inactive | 34.7 µM (active) | 13.8 µM (active) | inactive | inactive |  |  |  |
| CC1CCc2cc(F)cc3c(=O)c(C(=O)O)cn1c23 (stereo not given) | inactive |  |  |  |  | inactive |  | inactive | inactive |  | inactive | inactive |  |
| O=C(O)[C@@H]1[C@H]2C[C@H]3c4[nH]c5ccccc5c4CCN3C[C@@H]2CC[C@@H]1O |  | inactive | -0.311 | inactive | inactive | 1.55 µM (active) | 8.71 µM (active) | inactive | inactive | inactive | inactive | inactive |  |
| CC1(C)CCC(C)(C)c2cc(NC(=O)c3ccc(C(=O)O)cc3)ccc21 | inactive | inactive | -8.01 | inactive | inactive | inactive | inactive | inactive | inactive |  |  |  |  |
| CCOC(=O)[C@H](CCc1ccccc1)N[C@H]1CCc2ccccc2N(CC(=O)O)C1=O | inactive | 23.7 µM (active) |  | 10 µM (active) |  |  | 6.92 µM (active) | 12.9 µM (active) |  |  |  | 8.71 µM (active) |  |
| CCCCCOC(=O)COc1cc(N2C(=O)C3=C(CCCC3)C2=O)c(F)cc1Cl | inactive |  |  |  |  | 25.2 µM (active) | 25.2 µM (active) | 31.7 µM (active) |  | 6.33 µM (active) | inactive | 5.64 µM (active) |  |
| Cc1ccc(C(C)c2ccc(C)c(C)c2)cc1C | inactive |  |  |  |  | inactive | 7.1 µM (active) |  | inactive | inactive | inactive | 11.2 µM (active) |  |
| NC(N)=NN=C(/C=C/c1ccc([N+](=O)[O-])o1)/C=C/c1ccc([N+](=O)[O-])o1 |  | 2.66 µM (active) | -21.7 | inactive | inactive | 15.5 µM (active) | 3.89 µM (active) |  | 2.39 µM (active) |  | 8.41 µM (active) | 24.5 µM (active) |  |
| Nc1nc(N)c2nc(CNc3ccc(C(=O)N[C@@H](CCC(=O)O)C(=O)O)cc3)cnc2n1 | inactive |  |  |  |  |  | inactive | inactive | inactive | inactive | inactive | inactive |  |
| CCN(CC)CCOc1ccc2c(c1)C(=O)c1cc(OCCN(CC)CC)ccc1-2 | inactive |  | 2.03 | inactive | inactive |  | inactive |  | inactive | inactive |  | inactive |  |
| CCCCCCc1ccc(N)cc1 | inactive | 30.6 µM (active) |  |  |  |  | 3.56 µM (active) | 28.3 µM (active) | inactive | 35.6 µM (active) |  | 17.8 µM (active) |  |
| CC(C)=CCCC(C)CC=O (stereo not given) | inactive |  |  |  |  |  |  |  | inactive |  | inactive |  |  |
| CCCCc1cc2ccccc2c(OCCN(C)C)n1 |  | inactive | 6.03 | inactive | inactive | 4.36 µM (active) | inactive | 0.436 µM (active) | 3.38 µM (active) | inactive | inactive | inactive |  |
| C=CC(C)(CCC=C(C)C)OC(=O)c1ccccc1 (stereo not given) | inactive |  |  |  |  | inactive | 15.9 µM (active) | 39.9 µM (active) |  | 31.7 µM (active) |  | 17.8 µM (active) |  |
| O=S(=O)(O)c1ccc(O)c2ncccc12 | inactive | inactive |  |  |  |  | inactive | inactive | inactive | inactive |  |  |  |
| Nc1ccc(C(=O)Nc2ccccc2N)cc1 |  | 8.41 µM (active) |  | inactive | 11.2 µM (active) | inactive | inactive | inactive | inactive | inactive | inactive | inactive | 3.55 µM (active) |
| O=C(NN1CCCC1)NS(=O)(=O)c1ccc(Cl)cc1 |  | inactive |  |  |  | inactive | inactive | inactive | inactive | inactive | inactive | inactive |  |
| Cc1cccc(C(C)(C)C)c1O |  |  |  |  |  | inactive |  |  | inactive |  | inactive |  |  |

Reference: PubChem BioAssay (Tox21)
